Test results as given in the supplement of paper PMC12494721.
Counter-ions that a name gives are not always drawn.

Experiments:
Settings in all cases: incubation time: 27 h, anaerobic, 37 °C;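 for the amine columns active = adjusted P below 0.05 in both replicates with a change the same way and a mean fold change under 0.8 or over 1.25; inactive = the rest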
[1] = system: Clostridium sporogenes DSM 1664; test: growth (OD595) fold change vs plate DMSO controls (fold change (ratio)); higher = more growth
In short: (§1)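 Anaerobic mGAM cultures in 96-well plates were grown for 27 h at 37 °C, and absorbance was then read at 595 nm. After blank and compound background correction with 20 µM compound solutions in water, a calibration factor of 5 gave OD. Growth is the fold change relative to the median of each plate's DMSO controls. Values are means of 2 biological replicates, with fold changes above 1.5 set to NA.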

Escherichia coli IAI1 [2] = test: as above
In short: as §1

[3] = system: Klebsiella aerogenes DSM 30053; test: as above
In short: as §1

[4] = system: Ruminococcus gnavus DSM 108212; test: as above
In short: as §1

[5] = system: Klebsiella aerogenes DSM 30053; test: fold change of Histamine concentration vs plate DMSO controls (fold change (ratio)); higher = more amine produced, active = hit call of the paper (significant change in both replicates, either direction)
In short: (§2)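 Extracts of whole anaerobic mGAM cultures were analysed for amines by LC–triple-quadrupole MS with dynamic MRM and external calibration curves, with drift corrected within batch. Four gut strains were grown at 37 °C for 27 h in 80 µL wells with compounds at 20 µM final, sweeteners at 50 µM final. Each value expresses fold change over plate DMSO controls. The average of 2 biological replicates is shown.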

[6] = system: Clostridium sporogenes DSM 1664; test: fold change of Tryptamine concentration vs plate DMSO controls (fold change (ratio)); higher = more amine produced, active = hit call of the paper (significant change in both replicates, either direction)
In short: as §2

[7] = system: Ruminococcus gnavus DSM 108212; test: as above
In short: as §2

Escherichia coli IAI1 [8] = test: fold change of Putrescine concentration vs plate DMSO controls (fold change (ratio)); higher = more amine produced, active = hit call of the paper (significant change in both replicates, either direction)
In short: as §2

[9] = system: Klebsiella aerogenes DSM 30053; test: as above
In short: as §2

Escherichia coli IAI1 [10] = test: fold change of Cadaverine concentration vs plate DMSO controls (fold change (ratio)); higher = more amine produced, active = hit call of the paper (significant change in both replicates, either direction)
In short: as §2

[11] = system: Klebsiella aerogenes DSM 30053; test: as above
In short: as §2

[12] = system: Ruminococcus gnavus DSM 108212; test: fold change of 2-Phenylethylamine concentration vs plate DMSO controls (fold change (ratio)); higher = more amine produced, active = hit call of the paper (significant change in both replicates, either direction)
In short: as §2

Structure (SMILES)	growth [1]	growth (Escherichia coli IAI1 [2])	growth [3]	growth [4]	fold change of Histamine concentration [5]	fold change of Tryptamine concentration [6]	fold change of Tryptamine concentration [7]	fold change of Putrescine concentration (Escherichia coli IAI1 [8])	fold change of Putrescine concentration [9]	fold change of Cadaverine concentration (Escherichia coli IAI1 [10])	fold change of Cadaverine concentration [11]	fold change of 2-Phenylethylamine concentration [12]
CCOCCn1c(N2CCCN(C)CC2)nc2ccccc21 [Emedastine difumarate] (20 µM)	1.08	1.02	1.03	0.971	0.993 (inactive)	0.994 (inactive)	1.02 (inactive)	0.991 (inactive)	1.01 (inactive)	1 (inactive)	0.999 (inactive)	1.05 (inactive)
Nc1nc(NC2CC2)c2ncn([C@H]3C=C[C@@H](CO)C3)c2n1 [Abacavir sulfate] (20 µM)	1.25	1.05	1.02	1.02	1.04 (inactive)	0.969 (inactive)	0.953 (inactive)	1.03 (inactive)	1.04 (inactive)	0.969 (inactive)	0.992 (inactive)	0.935 (inactive)
O=C(CO)[C@@H](O)[C@@H](O)[C@H](O)CO [D-Tagatose] (50 µM)	0.957	1.01	1.03	0.984	0.943 (inactive)	0.991 (inactive)	0.995 (inactive)	1.03 (inactive)	1.02 (inactive)	1.07 (inactive)	1.03 (inactive)	0.992 (inactive)
CCOc1ccc(NC(=O)CC(C)O)cc1 (configuration not stated) [Bucetin] (20 µM)	0.973	0.985	0.995	1.07	0.984 (inactive)	0.999 (inactive)	0.95 (inactive)	0.997 (inactive)	1.01 (inactive)	0.977 (inactive)	0.993 (inactive)	0.936 (inactive)
Cc1cccc(CN2CCN(C(c3ccccc3)c3ccc(Cl)cc3)CC2)c1 (configuration not stated) [Meclozine dihydrochloride] (20 µM)	0.897	0.963	1.01	0.705	0.964 (inactive)	1.04 (inactive)	0.826 (inactive)	1 (inactive)	0.989 (inactive)	0.971 (inactive)	1.01 (inactive)	0.93 (inactive)
N=C(N)NS(=O)(=O)c1ccc(N)cc1 [Sulfaguanidine] (20 µM)	0.947	1.07	0.963	0.676	1.04 (inactive)	1.27 (inactive)	1.09 (inactive)	1.2 (inactive)	0.853 (inactive)	1.04 (inactive)	1.05 (inactive)	1.09 (inactive)
CCC(=O)O[C@@H]1CC(=O)O[C@H](C)C/C=C/C=C/[C@H](O)[C@H](C)C[C@H](CC=O)[C@H](O[C@@H]2O[C@H](C)[C@@H](O[C@H]3C[C@@](C)(O)[C@@H](OC(=O)CC)[C@H](C)O3)[C@H](N(C)C)[C@H]2O)[C@H]1OC [Midecamycin] (20 µM)	0.00179	0.905	0.965	0.164	0.412 (active)	0.0271 (active)	0.143 (active)	0.909 (inactive)	1.06 (inactive)	1.05 (inactive)	1.05 (inactive)	0.141 (active)
CC(CN(C)C)CN1c2ccccc2Sc2ccccc21 (configuration not stated) [Trimeprazine tartrate] (20 µM)	1.23	1.01	1.07	0.937	0.989 (inactive)	1.08 (inactive)	0.804 (inactive)	0.885 (inactive)	1 (inactive)	1.02 (inactive)	1.01 (inactive)	0.818 (inactive)
CN(C/C=C/c1ccccc1)Cc1cccc2ccccc12 [Naftifine hydrochloride] (20 µM)	1.08	1.21	0.994	0.89	0.999 (inactive)	0.99 (inactive)	0.941 (inactive)	1.08 (inactive)	0.996 (inactive)	1.34 (active)	0.99 (inactive)	1.01 (inactive)
O=C(NC(Cc1cc(=O)[nH]c2ccccc12)C(=O)O)c1ccc(Cl)cc1 (configuration not stated) [Rebamipide] (20 µM)	0.925	1.01	0.964	0.957	0.934 (inactive)	1.06 (inactive)	1.28 (active)	1.07 (inactive)	0.965 (inactive)	0.957 (inactive)	1 (inactive)	1.52 (active)
C=C1/C(=C\C=C2/CCC[C@]3(C)[C@@H]([C@H](C)/C=C/[C@@H](O)C4CC4)CC[C@@H]23)C[C@@H](O)C[C@@H]1O [Calcipotriene] (20 µM)	1.07	0.96	1.02	1.3	1.02 (inactive)	0.952 (inactive)	1.01 (inactive)	1.01 (inactive)	1.01 (inactive)	0.969 (inactive)	1 (inactive)	0.981 (inactive)
